In PubChem BioAssay (NCI):
The panel holds about 79,000 compounds, 15% with a hit somewhere; the sample as a whole holds those more often. Unmarked numbers belong to inactive results. Calls of active or inactive are those of the source. Cut-off read from the data, not from the text of the source: active = growth inhibition above about 70%; inactive = the rest.

assay: NCI Yeast Anticancer Drug Screen. Data for the mlh1 rad18 strain (AID 175); conditions: S. cerevisiae mlh1 rad18 strain growth inhibition; at 5.0 µM (retest, dose inferred, filed as 0.5); stronger effect = higher value
Procedure, shortened: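 Inhibition values reflect reduced growth of mutant yeast versus vehicle-treated controls following compound exposure; the mutations affect DNA damage repair.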

SMILES	growth inhibition
CC(=O)OC1=CC2=CCC3C(CCC4(C)C(C(C)=O)CCC34)C2(C)CC1 (configuration not stated)	-4%
CCCC/C=C1/CCC(CN(C)C)C1=O (configuration not stated)	19%
CCN1CCC(O)(/C=C/c2ccccc2C)C(C(=O)/C=C/c2ccccc2C)C1 (configuration not stated)	4%
Cc1c(Cl)ccc2c(C(O)CNCc3ccccc3)cc(-c3ccc(Cl)cc3)nc12 (configuration not stated)	59%
COc1ccc(C2CC(c3c(O)ccc4ccccc34)=NN2)cc1OC (configuration not stated)	-1%
O=c1[nH]c2c([N+](=O)[O-])cc(Cl)cc2nc1/C=C(\O)c1ccco1	-4%
NC1c2ccccc2-c2ccc([N+](=O)[O-])cc21 (configuration not stated)	14%
CN(C(=O)c1ccccc1)C1(COC(=O)c2ccccc2)CCCCC1	16%
CCOC(=O)Nc1cc2c(cc1Br)-c1ccccc1C2O (configuration not stated)	-2%
O=C(/C=C(/Nc1ccccc1)C(=O)c1ccccc1)c1ccccc1	6%
Nc1ccc2[nH]c3ccccc3c2c1	0%
Clc1ccc([I+]c2cccs2)cc1	72% (active)
CCCCCCC(C)S(=O)(=O)c1ccc(C)cc1 (configuration not stated)	-3%
COC(=O)/C(=C/C=C(c1ccccc1)c1ccccc1)N(C(C)=O)C(C)=O	-3%
Oc1ccc(Cc2cccc(Br)c2)c(O)c1	-3%
O=C(NNc1nc(-c2ccccc2)cs1)C(F)(F)F	93% (active)
Nc1nc(-c2ccc(Cl)cc2)cs1	-30%
Cc1cc(C)nc(CCSS(=O)(=O)O)c1	12%
CC1(C)OC2C(COC(c3ccccc3)(c3ccccc3)c3ccccc3)OC(n3cnc4c(N)ncnc43)C2O1 (configuration not stated)	32%

SMILES	growth inhibition
Oc1ccc(N=Nc2ccccc2)c(O)c1.Oc1ccc(N=Nc2ccccc2)c(O)c1.[Cu]	12%
COC(=O)/C=N/O	-2%
C=CCCCCO/N=C/c1c2c(O)c3c(O)c(C)c4c(c3c1O)C(=O)C(C)(O/C=C/C(OC)C(C)C(OC(C)=O)C(C)C(O)C(C)C(O)C(C)/C=C/C=C(\C)C(=O)N2)O4 (configuration not stated)	34%
O=C(N/C(=C\c1ccc2c(c1)OCO2)c1nc2ccccc2s1)c1ccccc1	18%
C=C1C[C@H](O)[C@H]2C(C[Se]c3ccccc3)C(=O)O[C@@H]2[C@H]2[C@H](C)C(O)C[C@@H]12 (some centres not stated)	0%
CC1=C(C(=O)Nc2ccccc2C)C(c2ccccc2F)C(C(=O)Nc2ccccc2C)=C(C)N1	1%
COC(=O)CCC(NC(=S)N/N=C(\C)c1cnc2ccccc2n1)C(=O)OC (configuration not stated)	15%
CC(=O)Oc1c2c(c(OC(C)=O)c3c1n(C(C)=O)c1ccccc1n3C(C)=O)n(C(C)=O)c1ccccc1n2C(C)=O	51%
CCOc1c(N=Nc2ccc(Cl)cc2)c(-c2ccccc2)nn1C(N)=S	0%
CC(=O)N(C1=CC(=O)c2ccccc2C1=O)c1ccc(Cl)cc1	92% (active)
O=C(C1=Cc2ccccc2OC1)N1CCN(c2cccc(Cl)c2)CC1	-12%
Oc1c(Cl)ccc2cccnc12	95% (active)
COc1ccc2c(Cc3cc(Cl)ccc3O)cncc2c1O	16%
CCCCCCCCCCCC1=NCC(C)N1 (configuration not stated)	-29%
c1ccc2c(B(c3cccc4ccccc34)c3cccc4ccccc34)cccc2c1	0%
CC(CCOP(=O)(O)OCCC(C)CC(C)(C)C)CC(C)(C)C (configuration not stated)	3%
Cc1ccc(S(=O)(=O)Nn2c(S)c(C#N)c(-c3ccc([N+](=O)[O-])cc3)c(C#N)c2=O)cc1	19%
COC1=C(/C(=N/Nc2ccc([N+](=O)[O-])cc2[N+](=O)[O-])c2ccccc2)COC1=O	3%
